Assay results from PubChem BioAssay.
Active and inactive are the calls of the source. Unless noted, how the calls were made is not given here.

Legend:
[1] = resazurin metabolic signal in HepG2 cells – cell-based, resazurin fluorescence, 24 h, PK04 Diversity Set, profiling panel (AID 1172); details: HepG2 viability, higher = more signal
[2] = budding yeast growth changes without added modifier – OD600, strain BY4716, 24 h, basal condition, primary screen (AID 1173); details: S. cerevisiae BY4716 growth, OD600, 24 h; higher = more signal, called active from +8 up or from −8 down
[3] = viability profiling in MM1S myeloma cells – cell-based, resazurin fluorescence, basal, 24 h, PK04 Diversity Set, profiling panel (AID 1174); details: higher = more signal, called active from +8 up or from −8 down;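 further: MM1S multiple myeloma cell line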
[4] = target: Dihydroorotate dehydrogenase (quinone), mitochondrial (Plasmodium falciparum (isolate 3D7)) (UniProt Q08210); experiment: inhibition of P. falciparum DHODH – biochemical, C-terminal His tag, absorbance 600 nm, primary screen (AID 1175); details: PfDHODH enzyme, DCIP absorbance 600 nm; higher = more signal, called active from +8 up or from −8 down;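 further: recombinant parasite enzyme with a five histidine tag at its C terminus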
Dihydroorotate dehydrogenase (quinone), mitochondrial (Plasmodium falciparum (isolate 3D7)), sequence (Q08210 whole entry, looked up): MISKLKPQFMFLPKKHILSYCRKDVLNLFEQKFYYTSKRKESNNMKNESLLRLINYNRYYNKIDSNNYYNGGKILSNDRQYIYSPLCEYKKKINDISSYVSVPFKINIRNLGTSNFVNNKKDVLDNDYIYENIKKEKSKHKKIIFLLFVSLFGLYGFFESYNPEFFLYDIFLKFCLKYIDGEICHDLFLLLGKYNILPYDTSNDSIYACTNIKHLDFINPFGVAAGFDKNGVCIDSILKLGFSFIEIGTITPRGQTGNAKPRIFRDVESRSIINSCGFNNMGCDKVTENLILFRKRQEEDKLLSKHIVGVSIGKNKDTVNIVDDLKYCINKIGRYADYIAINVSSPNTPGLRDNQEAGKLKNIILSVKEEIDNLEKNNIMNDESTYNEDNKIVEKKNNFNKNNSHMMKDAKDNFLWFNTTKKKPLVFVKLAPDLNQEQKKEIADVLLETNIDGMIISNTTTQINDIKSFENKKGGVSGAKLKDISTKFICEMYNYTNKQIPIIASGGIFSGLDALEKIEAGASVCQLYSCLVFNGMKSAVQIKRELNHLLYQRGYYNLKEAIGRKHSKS

[5] = inhibition of PAO1 biofilm formation – strain PAO1, LB-PBS medium, absorbance 600 nm, primary screen (AID 1176); details: P. aeruginosa PAO1 growth/biofilm, A600, 12 h; higher = more signal
[6] = growth modulation of vineyard yeast isolate – strain RM11-1a, OD600, basal, 24 h, primary screen (AID 1177);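 further: cultures grown under basal conditions with no added stressor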; details: S. cerevisiae RM11-1a growth, OD600, 24 h; higher = more signal, called active from +8 up or from −8 down
[7] = growth of efflux-deficient E. coli DRC39 – strain DRC39, OD650, 24 h, E. coli filamentation inducers, primary screen (AID 1178);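 further: growth measured as culture turbidity by optical density at 650 nm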; details: E. coli DRC39 acrAB, higher = more signal, called active from +8 up or from −8 down
[8] = growth of efflux-deficient E. coli DRC39 – strain DRC39, OD650, 48 h, E. coli filamentation inducers, primary screen (AID 1179);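 further: screen aims at cell division blockers that make cells filament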; details: E. coli DRC39 delta-acrAB growth, higher = more signal, called active from +8 up or from −8 down
[9] = viability profiling in RPMI8226 myeloma cells – cell-based, resazurin fluorescence, basal, 24 h, PK04 Diversity Set, profiling panel (AID 1180); details: higher = more signal;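 further: RPMI8826 multiple myeloma cell line at 5000 cells per well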
[10] = target: E3 ubiquitin-protein ligase XIAP (Homo sapiens) (UniProt P98170); experiment: small molecules binding XIAP protein – biophysical, small-molecule microarray, fluorescence 635 nm, primary screen (AID 1181); details: higher = more signal;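 further: score merges 667 nm emission and signal to noise over triplicate slides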
E3 ubiquitin-protein ligase XIAP (Homo sapiens), sequence (P98170 whole entry, looked up, the tested form may be a part): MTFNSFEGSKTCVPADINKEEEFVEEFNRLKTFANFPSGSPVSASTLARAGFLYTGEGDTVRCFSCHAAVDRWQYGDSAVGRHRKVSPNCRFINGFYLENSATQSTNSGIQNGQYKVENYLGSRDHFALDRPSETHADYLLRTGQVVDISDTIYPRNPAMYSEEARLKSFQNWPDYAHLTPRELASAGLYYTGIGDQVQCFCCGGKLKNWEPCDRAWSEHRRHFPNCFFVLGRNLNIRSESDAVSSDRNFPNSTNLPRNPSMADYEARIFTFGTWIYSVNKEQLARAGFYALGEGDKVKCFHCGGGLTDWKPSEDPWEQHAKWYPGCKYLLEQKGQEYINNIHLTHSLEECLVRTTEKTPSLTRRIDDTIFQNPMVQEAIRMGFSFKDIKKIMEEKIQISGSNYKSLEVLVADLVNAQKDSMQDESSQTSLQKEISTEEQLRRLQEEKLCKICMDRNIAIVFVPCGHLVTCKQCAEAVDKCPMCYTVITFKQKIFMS

[11] = tested on: XIP peptide (Xip251-270) binding; experiment: XIP fragment 251-270 binding compounds – biochemical, small-molecule microarray, fluorescence 635/667 nm, 0.1 µg/mL protein, primary screen (AID 1182); details: fluorescent protein binding, 635 nm, higher = more signal, called active from +8 up or from −8 down
XIP peptide (Xip251-270) = experiment: compounds binding XIP fragment 251-270 – biochemical, small-molecule microarray, fluorescence 635/667 nm, 0.5 µg/mL protein, primary screen (AID 1183); details: fluorescence 635 nm, higher = more signal
[12] = blood-stage malaria parasite viability loss – strain 3D7, DAPI fluorescence, 100 nL, primary screen (AID 1184);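 further: parasites grown inside human red blood cells in medium with human serum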; details: P. falciparum 3D7 growth, 3 d, higher = more signal
[13] = target: Homeobox protein Hox-A13 (Mus musculus) (UniProt Q62424); experiment: disruptors of Hoxa13 oligonucleotide interaction – biochemical, fluorescence polarization, labeled oligonucleotide, primary screen (AID 1185); details: Hoxa13:DNA binding, 15 min, higher = more signal, called active from +8 up or from −8 down
Homeobox protein Hox-A13 (Mus musculus), sequence (Q62424 whole entry, looked up): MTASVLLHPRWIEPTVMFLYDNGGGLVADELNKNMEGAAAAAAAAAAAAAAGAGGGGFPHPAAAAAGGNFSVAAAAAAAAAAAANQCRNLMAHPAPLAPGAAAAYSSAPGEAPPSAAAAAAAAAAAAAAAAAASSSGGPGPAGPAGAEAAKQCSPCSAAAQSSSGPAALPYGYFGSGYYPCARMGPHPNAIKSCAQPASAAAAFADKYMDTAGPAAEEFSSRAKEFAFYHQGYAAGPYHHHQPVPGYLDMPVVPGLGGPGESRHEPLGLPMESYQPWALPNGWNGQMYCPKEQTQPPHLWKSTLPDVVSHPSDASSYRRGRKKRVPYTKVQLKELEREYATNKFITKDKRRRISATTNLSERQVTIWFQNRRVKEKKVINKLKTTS

[14] = blockers of DNA damage checkpoint Chk1 activation – imaging, HeLa, hydroxyurea, phospho-Chk1 antibody, percent positive cells, primary screen (AID 1186); details: hydroxyurea-induced phospho-Chk1 immunofluorescence imaging, higher = more signal
[15] = blockers of DNA damage checkpoint Chk1 activation – imaging, HeLa, hydroxyurea, phospho-Chk1 nuclear intensity, primary screen (AID 1187); details: hydroxyurea-induced phospho-Chk1 immunofluorescence imaging, higher = more signal

Row | SMILES | z-score [1] | z-score [2] | z-score [3] | composite z-score [4] | z-score [5] | z-score [6] | z-score [7] | z-score [8] | z-score [9] | composite z-score [10] | composite z-score [11] | composite z-score (XIP peptide (Xip251-270)) | z-score [12] | z-score [13] | z-score [14] | z-score [15]
1 | C=CCNC(=O)[C@@H]1[C@H]2C(=O)O[C@H](c3ccccc3)[C@H](c3ccccc3)N2[C@H](c2ccc(OCCO)cc2)[C@@]12C(=O)Nc1ccc(C#CCCO)cc12 | -0.13 | 1.02 (inactive) | -0.185 (inactive) | -1.24 (inactive) | 1.66 (inactive) | -0.114 (inactive) | -0.194 (inactive) | 0.184 (inactive) | -0.114 | -0.157 | 0.95 (inactive) | 0.77 | -1.02 | -3.63 (inactive) | 0.0523 (inactive) | 0.205 (inactive)
2 | C=CC[C@@]1(C(=O)N(C)C)N=C(c2ccc(OCCCO)cc2)O[C@@H]1c1ccccc1N=[N+]=[N-] | -0.614 | 0.093 (inactive) | -2.82 (inactive) | -0.007 (inactive) | 0.314 (inactive) | 0.274 (inactive) | -0.112 (inactive) | 0.0912 (inactive) | -1.71 | 0.0794 | 0.158 (inactive) | 0.888 | -2.09 | -3.42 (inactive) | 0.0664 (inactive) | 0.157 (inactive)
3 | C=CC[C@]12N=C(c3ccc(OCCCO)cc3)O[C@H]1c1ccccc1N(Cc1ccccc1)C2=O | -0.882 | 0.143 (inactive) | -3.28 (inactive) | 0.648 (inactive) | 0.603 (inactive) | 0.492 (inactive) | -0.0819 (inactive) | 0.328 (inactive) | -2.3 | -0.122 | 0.0479 (inactive) | 0.586 | -2.17 | 0.196 (inactive) | -0.241 (inactive) | -0.197 (inactive)
4 | O=C1C2C=CC(C(O)c3ccc(F)cc3)N(Nc3ccccc3F)C2C(=O)N1c1ccccc1 (stereo not drawn) | -0.395 | -1.9 (inactive) | -0.63 (inactive) | 0.306 (inactive) | 0.599 (inactive) | 0.0815 (inactive) | -0.554 (inactive) | -0.184 (inactive) | -0.292 | 0.0029 | 1.27 (inactive) | 0.252 | 0.712 | -3.25 (inactive) | 0.186 (inactive) | 0.154 (inactive)
5 | C=C(CCCC)C(=O)CC[C@H](OC(C)=O)c1cccc(OCCO)c1 | 0.0379 | -1.43 (inactive) | -0.602 (inactive) | -1.08 (inactive) | -0.387 (inactive) | -0.561 (inactive) | -0.878 (inactive) | -0.873 (inactive) | -0.482 | -0.0746 | 0.162 (inactive) | -0.0976 | -1.98 | -5.04 (inactive) | -0.0717 (inactive) | -0.148 (inactive)
6 | CCCC[C@H]1OB(O)C[C@H]2C1=C(COc1ccccc1)C[C@H]1C(=O)N(C)C(=O)[C@H]12 | -0.0384 | -2.57 (inactive) | -0.508 (inactive) | -0.514 (inactive) | -0.0946 (inactive) | -0.798 (inactive) | -0.121 (inactive) | -0.316 (inactive) | -0.59 | -0.031 | -0.146 (inactive) | -0.544 | 1.68 | -4.62 (inactive) | -0.267 (inactive) | 0.201 (inactive)
7 | C=CC[C@@]1(C(N)=O)N=C(c2ccc(OCCCO)cc2)O[C@@H]1c1ccccc1CN=[N+]=[N-] | 0.165 | -0.935 (inactive) | 0.348 (inactive) | -0.0357 (inactive) | 0.426 (inactive) | -0.742 (inactive) | 0.793 (inactive) | -0.597 (inactive) | 0.093 | -0.201 | 1.06 (inactive) | 0.843 | -1.7 | -3.93 (inactive) | 0.586 (inactive) | 1.16 (inactive)
8 | C=CCNC(=O)[C@H]1[C@@H]2C(=O)O[C@@H](c3ccccc3)[C@@H](c3ccccc3)N2[C@@H](c2ccc(OCCO)cc2)[C@]12C(=O)Nc1ccc(C#CC3=CCCCC3)cc12 | 0.735 | 2.06 (inactive) | -1.21 (inactive) | 0.472 (inactive) | 0.269 (inactive) | 2.97 (inactive) | 0.0358 (inactive) | -0.198 (inactive) | -2.77 | 0.0435 | 0.116 (inactive) | 0.731 | -1.19 | 3.25 (inactive) | 0.151 (inactive) | 0.359 (inactive)
9 | CCCCc1cn(C[C@H](Cc2ccccc2)NC(=O)N[C@H](CO)CCc2oc(C(C)=O)c(C(=O)OC)c2C(=O)OC)nn1 | -0.013 | -2.38 (inactive) | 0.465 (inactive) | -2.83 (inactive) | -0.44 (inactive) | -0.728 (inactive) | 0.916 (inactive) | 0.646 (inactive) | -0.185 | 0.276 | 0.703 (inactive) | 0.512 | -1.92 | -4.73 (inactive) | -0.185 (inactive) | -0.228 (inactive)
10 | Cc1ccc(S[C@]2(C(=O)NCC(F)(F)F)CC(=O)N(C(C)C)[C@@H]2c2ccc(CO)cc2I)cc1 | -0.185 | -1.52 (inactive) | -0.881 (inactive) | 0.436 (inactive) | 0.786 (inactive) | 0.701 (inactive) | 0.0212 (inactive) | -0.105 (inactive) | -2.05 | -0.0013 | -0.268 (inactive) | -0.467 | -0.181 | -2.7 (inactive) | 0.295 (inactive) | 0.84 (inactive)
11 | COc1cc(CO)cc(I)c1O[C@H]1C=C(C(=O)NCCO)C[C@@H](N(CCN2CCOCC2)C(=O)C2CCOC2)[C@@H]1O (stereo partly drawn) | 1.66 | -2.49 (inactive) | 0.85 (inactive) | 0.938 (inactive) | 0.355 (inactive) | 0.0222 (inactive) | 2.68 (inactive) | 1.5 (inactive) | 0.923 | 0.02 | 0.384 (inactive) | 0.551 | 0.199 | -7.57 (inactive) | -0.182 (inactive) | 0.246 (inactive)
12 | CC(C)c1ccc(NN2C(C(O)c3cc(C(F)(F)F)cc(C(F)(F)F)c3)C=CC3C(=O)N(c4ccccc4)C(=O)C32)cc1 (stereo not drawn) | -2.42 | -1.33 (inactive) | -3.12 (inactive) | 0.643 (inactive) | 1.18 (inactive) | 1.79 (inactive) | -0.447 (inactive) | -0.729 (inactive) | -5.25 | 0.0813 | 0.544 (inactive) | 0.641 | -0.764 | -3.49 (inactive) | 0.652 (inactive) | 0.417 (inactive)
13 | CCCCN1CC=CC23O[C@@H]4C=CCOC(=O)[C@@H]4[C@H]2C(=O)N(CCCCCO)[C@@H]3C1=O (stereo partly drawn) | 0.371 | 0.0133 (inactive) | -0.86 (inactive) | -0.165 (inactive) | 0.91 (inactive) | -0.176 (inactive) | -0.967 (inactive) | -0.982 (inactive) | -0.531 | 0.327 | -0.338 (inactive) | 0.0889 | -0.198 | -3.39 (inactive) | -0.0035 (inactive) | -0.504 (inactive)
14 | C=CCOC(=O)[C@H]1[C@@H]2C(=O)O[C@@H](c3ccccc3)[C@@H](c3ccccc3)N2[C@@H](c2ccc(OCCOC(=O)[C@@H]3C[C@@H]4C(=O)N[C@@H](CCCC[N+](C)(C)C)C(=O)N4[C@@H]3c3ccc(O)cc3)cc2)[C@]12C(=O)Nc1ccccc12 | 0.863 | -3.17 (inactive) | 0.844 (inactive) | -2.77 (inactive) | 0.988 (inactive) | 0.545 (inactive) | 0.0865 (inactive) | -0.661 (inactive) | 1.16 | 0.0055 | 0.543 (inactive) | 0.637 | 0.327 | 6.39 (inactive) | -0.75 (inactive) | -0.282 (inactive)
15 | COCCOC(=O)N1C(=O)[C@@]2(c3cc(C#CCCO)ccc31)[C@H](c1ccc(OCCO)cc1)N1[C@H](c3ccccc3)[C@H](c3ccccc3)OC(=O)[C@H]1[C@@H]2C(=O)N1CCN(c2ncccn2)CC1 | 0.235 | 1.37 (inactive) | 0.327 (inactive) | -0.547 (inactive) | 1.27 (inactive) | 1.24 (inactive) | -0.448 (inactive) | -0.327 (inactive) | 0.52 | -0.212 | -0.112 (inactive) | 0.676 | -1.98 | 0.671 (inactive) | 0.159 (inactive) | -0.0774 (inactive)
16 | COc1cc2c(cc1OC)CN(C(=O)[C@H]1[C@@H]3C(=O)O[C@@H](c4ccccc4)[C@@H](c4ccccc4)N3[C@@H](c3ccc(O)cc3)[C@]13C(=O)Nc1ccc(C#CC4=CCCCC4)cc13)CC2 | -0.436 | -1.16 (inactive) | -0.16 (inactive) | -1.05 (inactive) | 1.08 (inactive) | 0.449 (inactive) | -0.222 (inactive) | -0.273 (inactive) | 0.916 | -0.359 | 0.546 (inactive) | 0.795 | -2.08 | 1.4 (inactive) | 0.138 (inactive) | 0.352 (inactive)
17 | CC(C)[C@@H](CO)NC(=O)[C@H]1[C@@H](c2ccccc2)N(c2ccccc2)O[C@@H]1C | 0.872 | -2.53 (inactive) | 0.751 (inactive) | -0.857 (inactive) | 0.0573 (inactive) | 1.2 (inactive) | -0.323 (inactive) | 0.506 (inactive) | 0.566 | -0.0999 | -0.795 (inactive) | -0.248 | 0.484 | -1.23 (inactive) | -0.0482 (inactive) | 0.564 (inactive)
18 | COC(=O)[C@@]1(Cc2ccccc2)[C@H]2c3cc(C(=O)N4CCCC4)n(Cc4cccc5ccccc45)c3C[C@H]2CN1C(=O)c1ccccc1 | -1.13 | 1.37 (inactive) | -1.65 (inactive) | -0.323 (inactive) | -0.347 (inactive) | 0.224 (inactive) | -0.131 (inactive) | -0.0176 (inactive) | -1.9 | -0.0082 | 0.112 (inactive) | -0.569 | -1.35 | -3.06 (inactive) | 1.05 (inactive) | 0.243 (inactive)
